Laboratory results as given in the supplement of paper PMC9897528.

The compounds below were run on Scedosporium aurantiacum CBS 136046 (assay: growth inhibition relative to DMSO control (OD600); higher = more antifungal activity, active = 80 or more; extreme values may be limits of the assay). Settings: 5 µM; 72 h; 37 °C.
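Note: conidia screened in RPMI 1640 medium under 5% CO2, growth read by spectrophotometer, medium with 0.5% DMSO serving as the untreated reference.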

Growth inhibition, inactive:
CC(C)(C)c1cc(C(=O)/C(C#N)=N/Nc2cccc(Cl)c2)no1 35.3%
CSC[C@H]1CN(Cc2c[nH]c3c(N)ncnc23)C[C@@H]1O 10.5%
NC[C@H]1OB(O)c2c(OCCCO)cccc21 34.1%
CC(C)Cn1c(=O)n(C)c(=O)c2c(-c3cncn3C)n(Cc3cccc4ccccc34)nc21 29%
C[C@H](NC(CC(=O)c1ccccc1C(F)(F)F)C(=O)O)c1ccccc1 (stereo not given in full) 2.25%
Cc1[nH]c2ccccc2c1CCNCc1ccc(/C=C/C(=O)NO)cc1 26.8%
COc1cc(C2C3=C(CC(C)(C)CC3=O)Nc3ccccc3N2C(C)=O)ccc1OCc1ccccc1 (stereo not given) 0.481%
CN(C)CCCNC(=O)c1ccc(-c2cc(O)c3ncccc3c2)cc1 11.4%
COc1cc(C(C(=O)NC2CCCCC2)N(C(=O)Cc2c[nH]c3ccccc23)c2ccc(C(C)C)cc2)cc(OC)c1OC (stereo not given) 6.79%
C[C@H]1COc2c(N3CCN(C)CC3)c(F)cc3c(=O)c(C(=O)O)cn1c23 6.31%
O=C(CP(=O)(O)O)NCCc1cccc(Oc2ccccc2)c1 31.5%
N#Cc1cc([N+](=O)[O-])ccc1Oc1ccccc1Cl 20.3%
CN1CCN(c2ccc3[nH]c(-c4ccc5[nH]c(-c6ccc(O)cc6)nc5c4)nc3c2)CC1 11.7%
CC[C@@H](CO)NCCN[C@@H](CC)CO 11.4%
CC(C)(C)c1cccc(-c2nc3cc(C(=N)N)ccc3[nH]2)c1O 17.4%
